Reference: PubChem BioAssay (NCATS)
Results filed as inconclusive are left out. Activity calls are given as the source filed them. Unless noted, calls come from the whole dose curve; as a rule, active = well fitted curve in the direction sought with a large enough effect; inconclusive = small, poorly fitted or top-dose-only effect, or another doubt; inactive = no such curve, though single readings can be large; an effect the other way counts as inactive or inconclusive.

Tests used:
[1] = Cell Viability - Jurkat (AID 426;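 active = dose-dependent loss of cell ATP signal giving a full or clear fitted curve, ranked by lower potency value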;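 note: potency is the fitted concentration of half-maximal effect; cells exposed to compound for 40 hours at 37 °C before ATP read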); details: qHTS
Method in brief: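 Luminescent ATP read-out (CellTiter-Glo, 20 min at room temperature) after 40 hr compound exposure at 37 °C of Jurkat E6-1 cells, 5000/well. Decreased ATP taken as cytotoxicity; AC50 from standard Hill equation.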

[2] = Cell Viability - Hek293 (AID 427;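 active = compounds whose dose-response curve shows a full or clear partial loss of cell viability, called from curve shape rather than a numeric limit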;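 note: potency is the fitted concentration of half-maximal effect; cells exposed to compound for 40 hours at 37 °C before reading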); details: qHTS
Method in brief: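 Luminescent ATP read-out (CellTiter-Glo, 20 min RT) after 40 hr compound exposure at 37 °C in complete medium. Signal normalized to DMSO (basal) and 100 uM tamoxifen (100% inhibition); concentration-response fitted with the standard Hill equation to give AC50.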

[3] = Cell Viability - HepG2 (AID 433; calls by dose curve;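 note: potency is the fitted concentration of half-maximal effect; potency for ATP loss meaning cytotoxicity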); details: qHTS
Method in brief: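 Cytotoxicity is scored as loss of intracellular ATP in HepG2 cells exposed to compounds for 40 h. Concentration-response curves, normalized to DMSO and 100 uM tamoxifen, give AC50 values.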

[4] = target: Mitogen-activated protein kinase 10 (Mus musculus) (UniProt Q61831); test: JNK3 AlphaScreen Assay (AID 530; active = well fitted curve in either direction with a large enough effect, not every such curve was filed as active;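 note: kinase came from lysate of stimulated human HepG2 cells; signal reports phosphorylation of biotinylated GST-cJun 1-79 at Ser73 with 10 µM ATP; % is set by controls: 0 for no effect and ±100 for the full control effect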)
Method in brief: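 Kinase buffer: 20 mM Tris-HCl pH 7.6, 10 mM MgCl2, 1 mM DTT, 0.1 mM Na3VO4, 0.01% Tween-20; ATP 10 uM. Substrate biotin-GST-cJun(1-79), enzyme from activated HepG2 lysates. Detection by Ser73 phospho-antibody AlphaScreen.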

[5] = Cell Viability - N2a (AID 540); details: N2a mouse neuroblastoma cell viability; activity change, negative = cytotoxicity: at 92.2 µM (top of the series);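 note: cells exposed to compound for 40 h at 37 °C; plate controls were DMSO alone for no effect and tamoxifen control for full effect; nearly all actives have a fitted effect of over 45% in size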
Method in brief: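 N2a mouse neuroblastoma, 1500 cells/well, 5 hr settle; compound 40 hr, 37 °C; CellTiter-Glo 20 min RT; luminescence; Hill-fit AC50.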

[6] = Cell Viability - NIH 3T3 (AID 541); details: NIH 3T3 cell viability, qHTS; activity change, negative = cytotoxicity: at 92.2 µM (top of the series);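 note: plate controls were DMSO alone for no effect and tamoxifen positive control for full effect; nearly all actives have a fitted effect of over 25% in size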
Method in brief: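 qHTS format; 40 hr compound exposure, 37 °C; CellTiter-Glo luminescence (cellular ATP) read-out after 20 min at RT. Decrease in ATP = cytotoxicity; AC50 from standard Hill fit.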

[7] = Cell Viability - SH-SY5Y (AID 544); details: SH-SY5Y neuroblastoma cell viability; viability change, negative = cytotoxic: at 92.2 µM (top of the series); note: nearly all actives have a fitted effect of over 55% in size
Method in brief: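 SH-SY5Y, 1500 cells/well, 5 hr pre-incubation 37 °C; cpd 40 hr 37 °C; CellTiter-Glo 20 min RT; luminescence (ATP) read. qHTS concentration-response, Hill fit → AC50. Tamoxifen, doxorubicin as positive controls.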

[8] = Cellular Toxicity (caspase-3) HepG2 (AID 654);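 note: cells exposed to compound for 16 hours before reading; 0% = DMSO alone and 100% = caspase signal from 100 µM tamoxifen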
Method in brief: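 Luminescent Caspase-Glo 3/7 readout after 16 hr compound exposure of human hepatocellular carcinoma HepG2 cells at 37 °C; qHTS concentration-response, normalized DMSO = 0%, 100 uM tamoxifen = 100%; AC50 by standard Hill equation.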

[9] = Cellular Toxicity (caspase-3) Jurkat (AID 655); details: Jurkat caspase-3 activation, luminescence; caspase-3 activation: at 92.2 µM (top of the series), DMSO = 0%, tamoxifen = 100%;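 note: cells exposed to compound for 16 h at 37 °C before reading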
Method in brief: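 Caspase 3/7 activation is scored as increased luminescence in Jurkat cells cultured with compound for 16 hours in complete medium. AC50 values come from Hill fits of qHTS concentration-response data normalized to DMSO and 100 uM tamoxifen controls.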

[10] = Cellular Toxicity (caspase-3) BJ (AID 658);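 note: 0% = DMSO basal and 100% = 10 µM staurosporine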
Method in brief: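 Caspase-Glo 3/7 luminescence, read 1 hr after reagent at room temperature, in normal BJ fibroblasts exposed 16 hours at 37 °C. AC50 values from Hill-equation concentration-response, scaled between DMSO basal and 10 uM staurosporine as 100%.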

[11] = Cellular Toxicity (caspase-3) Mesangial (AID 660); details: Potency: caspase-3 activation;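 note: combined caspase 3 and 7 activity read by Caspase-Glo luminescence; cells exposed to compound for 16 h before the caspase read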
Method in brief: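 Luminescent Caspase-Glo 3/7 readout (aminoluciferin substrate cleavage, 20 min RT) after 16 h compound exposure at 37 °C of normal human mesangial cells. Signal increase normalized between DMSO basal and 100 uM tamoxifen; Hill-equation AC50.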

[12] = Cellular Toxicity (caspase-3) Hek293 (AID 664); details: HEK293 caspase-3 activation, DMSO = 0%, 100 µM tamoxifen = 100%; at 92.2 µM (top of the series);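 note: cells exposed to compound for 16 h at 37 °C before readout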
Method in brief: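 Luminescent Caspase-Glo 3/7 readout (aminoluciferin release) in HEK293 cells after 16 h compound treatment, 37 °C. Normalization: DMSO = basal, 100 uM tamoxifen = 100% stimulation. Concentration-response fitted with standard Hill equation for AC50.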

[13] = Cellular Toxicity (caspase-3) NIH 3T3 (AID 666);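 note: 0% = DMSO basal and 100% = 100 µM tamoxifen stimulation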
Method in brief: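 NIH 3T3, 1000 cells/well, 5 hr settle then 16 hr compound at 37°C; Caspase-Glo 3/7, 20 min RT, luminescence. DMSO = basal, 100 uM tamoxifen = 100%. Hill-equation AC50, qHTS.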

[14] = Cellular Toxicity (caspase-3) Renal Proximal Tubule (AID 667); details: renal proximal tubule cells; at 91.7 µM (top of the series) unless noted;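 note: cells exposed to compound for 16 hours at 37 °C before detection; 0% = DMSO basal and 100% = 10 µM staurosporine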
Method in brief: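 In qHTS format, rat primary proximal tubule cells seeded at 1000 per well are exposed to compounds for 16 hours at 37 °C. An increase in Caspase-Glo 3/7 luminescence indicates caspase activation.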

[15] = target: Cytochrome P450 3A4 (Homo sapiens) (UniProt P08684); test: qHTS Assay for Inhibitors and Substrates of Cytochrome P450 3A4 (AID 884); note: potency is the fitted concentration of half-maximal effect; nearly all actives have a fitted effect of over 50% in size
Chain of Cytochrome P450 3A4 (Homo sapiens) (P08684 whole entry, looked up): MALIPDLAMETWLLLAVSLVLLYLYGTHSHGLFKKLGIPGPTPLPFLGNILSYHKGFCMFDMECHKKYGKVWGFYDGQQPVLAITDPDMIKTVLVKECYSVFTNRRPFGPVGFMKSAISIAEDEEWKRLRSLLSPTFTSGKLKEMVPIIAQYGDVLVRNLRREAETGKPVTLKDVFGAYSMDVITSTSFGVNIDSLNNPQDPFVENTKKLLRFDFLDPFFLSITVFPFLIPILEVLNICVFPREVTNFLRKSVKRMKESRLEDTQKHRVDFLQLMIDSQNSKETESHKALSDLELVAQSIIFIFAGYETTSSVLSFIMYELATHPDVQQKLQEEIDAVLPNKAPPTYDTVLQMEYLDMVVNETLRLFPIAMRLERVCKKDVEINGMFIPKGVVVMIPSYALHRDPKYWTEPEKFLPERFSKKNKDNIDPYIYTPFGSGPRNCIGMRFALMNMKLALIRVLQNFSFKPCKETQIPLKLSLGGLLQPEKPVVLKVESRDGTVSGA
Method in brief: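 Luminescent readout of luciferin produced by CYP3A4 (20 nM) dealkylation of Luciferin-PPXE, 25 uM (its KM). NADPH-driven reaction ran 60 min at RT after 10 min compound preincubation; data scaled to 57 uM ketoconazole as 100% inhibition.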

[16] = target: Cytochrome P450 3A4 (Homo sapiens) (UniProt P08684); test: qHTS Assay for Activators of Cytochrome P450 3A4 (AID 885); note: nearly all actives have a fitted effect of over 65% in size
Method in brief: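 CYP3A4 activity: Luciferin-PPXE O-dealkylation, 25uM substrate, 200mM KPO4, RT throughout. Read-out is luciferase luminescence; higher values reflect activation.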

[17] = Cell Viability - LYMP2-001 (AID 921);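 note: 0% = DMSO only and full inhibition = tetraoctylammonium bromide control wells; nearly all actives have a fitted effect of over 70% in size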
Method in brief: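 qHTS, 1536-well; lymphoblastoid cells, 24 hr compound, 37 C; ATP by CellTiter-Glo, 30 min RT; luminescence; Hill-fit AC50.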

[18] = MultiTox-Fluor Cytotoxicity Assay - LYMP1-001 - Dead Cells (AID 946);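 note: 0% = DMSO and 100% = tetraoctylammonium bromide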
Method in brief: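 AC50 from Hill fit of concentration-response; data normalized to DMSO (basal) and 15 uM tetraoctylammonium bromide (100%). LYMP1-001 lymphoblastoid cells, 2500/well, 16 hr compound at 37 C; dead-cell protease fluorescence, Ex/Em 485/520.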

[19] = MultiTox-Fluor Cytotoxicity Assay - LYMP1-003 - Dead Cells (AID 961); note: potency is the fitted concentration of half-maximal effect; nearly all actives have a fitted effect of over 70% in size
Method in brief: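 Human lymphoblastoid LYMP1-003 cells (2500/well) were treated with compounds for 16 hr at 37 C in complete medium. Dead-cell protease release was read by bis-AAF-R110 fluorescence (Ex/Em 485/520). AC50 came from Hill fits, normalized to DMSO and 15 uM tetraoctylammonium bromide.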

[20] = MultiTox-Fluor Cytotoxicity Assay - LYMP1-003 - Live Cells (AID 962);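 note: 0% = DMSO only and full loss = 92 µM tetraoctylammonium bromide; cytotoxic hits lower the live-cell protease signal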
Method in brief: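 Readout: live-cell fluorescence (Ex/Em=405/510) from GF-AFC cleavage after 60 min MultiTox-Fluor reagent at room temperature. Lymphoblastoid LYMP1-003 cells, 16 hr compound treatment, 37 C. Concentration-response fitted to standard Hill equation for AC50.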

[21] = Cell Viability - LYMP2-005 (AID 967);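 note: plate controls were DMSO only for no effect and 92 µM tetraoctylammonium bromide control for full effect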
Method in brief: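 qHTS viability screen in LYMP2-005 cells: 24 h at 37 C with compound, ATP luminescence via CellTiter-Glo, AC50 from Hill curves.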

[22] = Cell Viability - LYMP2-009 (AID 968);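 note: 0% = DMSO alone and the full-kill end = tetraoctylammonium bromide at 92 µM; nearly all actives have a fitted effect of over 55% in size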
[23] = Cell Viability - LYMP2-011 (AID 969);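 note: cells exposed to compound for 24 hours; 0% = DMSO only and full inhibition = 92 µM tetraoctylammonium bromide; nearly all actives have a fitted effect of over 60% in size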
Method in brief: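 Luminescent ATP read-out (CellTiter-Glo, 30 min RT) after 24 hr compound exposure at 37 C in human lymphoblastoid cells, 2500 cells/well. Decreasing ATP indicates cytotoxicity; AC50 from standard Hill fit.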

ClC1=C(Cl)C2(Cl)C3C(Cl)C(Cl)CC3C1(Cl)C2(Cl)Cl (stereo not drawn)
inactive: Potency [3] > 92 µM | outcome [4] | Potency [6] | outcome [8] | outcome [10] | Potency [11] | outcome [13] | caspase-3 activation [14] 19% | Potency [16] | Potency [17] | Potency [18] | Potency [20] | Potency [21] | Potency [22] | Potency [23]
active: Potency [1] 60.7 µM | Potency [2] 72.7 µM | activity change, negative = cytotoxicity [5] -82.9% | viability change, negative = cytotoxic [7] -97.5% | caspase-3 activation [9] 81.5% | caspase-3 activation [12] 204% | Potency [15] 15.8 µM | Potency [19] 50.1 µM
